This is one part of a sample in which hits are shown more often than they occur.
SF1 inhibitor: SF-1 (human) inhibition. Q13285. 65,000 compounds, 0.55% hits. inhibition, % at 10 µM. CHO-K1 Gal4-SF-1 LBD luciferase reporter;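 active means inhibition above the mean inhibition of all tested compounds plus 3 SD, cut at about 48% in these data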;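 further: 0% = SF-1 transfected cells with DMSO and 100% = mock-transfected cells lacking SF-1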
* = called active by the depositor.

SMILES	SF1 inhibitor
CCOC(=O)c1cc2sccc2n1CCCN1C(=O)c2ccccc2C1=O	2
Cc1cc(C)nc(-n2nc(C)cc2Nc2ccccc2)n1	20
O=C(Nc1sc2c(c1C(=O)O)CCCCC2)c1ccco1	-57
CCC(CC)C(=O)NCCc1cc2ccc(C)c(C)c2[nH]c1=O	4
CCOC(=O)C1=C(C)NC2=C(C(=O)CCC2)C1c1cc(OC)ccc1OC (stereo unspecified)	-2
CC1CCCN(c2ncnc3c2cnn3-c2ccc(Cl)cc2)C1 (stereo unspecified)	86*
c1ccc(-c2nc(NCC3CCCO3)c3ccccc3n2)nc1 (stereo unspecified)	1
COCCn1c(C)cc(C(=O)COC(=O)C23CC4CC(CC(O)(C4)C2)C3)c1C	-77
Cc1ccc(-c2cnc(NC(=O)CCC(=O)N3CCCCC3)n2C)cc1	65*
c1coc(CNc2nc3sc4c(c3c3ncnn23)CCCC4)c1	-7
Cc1c(C(=O)N2CCOCC2)sc2nc(-c3ccccc3)cn12	-82
CCNc1nc(N)c(C(=O)c2ccc(Cl)s2)s1	-31
CCN(C(=O)c1ccc(C(C)(C)C)cc1)c1nnc(Cn2nnc3ccccc32)s1	69*
CSc1nncc(-c2ccc(F)cc2)n1	17
CCn1cnc2c1c(=O)n(CC(=O)Nc1cc(C)on1)c(=O)n2Cc1ccccc1	0
COc1cc2nc(=S)n3[nH]c(CCn4nc(C)cc4C)nc3c2cc1OC	61*
COC(=O)c1ccc(C(=O)OC)c(NS(C)(=O)=O)c1	9
O=C(CCNc1ccccc1)c1ccc2c(c1)OCO2	-62
c1ccc(/N=C2\N=C(Nc3ccccn3)c3ccccc32)nc1	86*
CCOC(=O)C1CCN(S(=O)(=O)c2c(C)[nH]c(=O)[nH]c2=O)CC1	-10
O=c1c(-c2ccc(F)cc2)coc2c3c(ccc12)OCCO3	-63
CN=c1scc(C)n1/N=C/c1ccc(O)cc1O	52*
CC(=O)c1cccc(-n2nnnc2SCC(=O)N2CCCC2)c1	2

Source: PubChem
